Data reported in the supplement of paper PMC7411054.
Where a name gives a salt, the structure may show the parent alone.

Experiments:
Assay in all cases: lowest phenotypically active concentration; higher = less potent
Conditions in all cases: treatment time: 24 h
HepG2-ACTB-RAB5A = tested on: HepG2-ACTB-RAB5A
Procedure, shortened: (§1)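 Phenotypic activity depended on meeting both a deviation and a reproducibility criterion. The fifteen gene-edited A549, HepG2 and WPMY1 reporter lines were treated at 0.3, 1, 3 or 9 µM for 24 h, four wells each, then imaged live with features normalised to solvent control wells. Deviation required ≥3 of 4 wells past the 95th percentile of control Euclidean distances, and reproducibility a median replicate Pearson correlation above the 95th percentile of non-replicates.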

HepG2-CANX-COX4 = tested on: HepG2-CANX-COX4
Procedure, shortened: as §1

HepG2-GM130-SQSTM1 = tested on: HepG2-GM130-SQSTM1
Procedure, shortened: as §1

HepG2-TP53BP1-CLTA = tested on: HepG2-TP53BP1-CLTA
Procedure, shortened: as §1

HepG2-TUBA1B-RELA = tested on: HepG2-TUBA1B-RELA
Procedure, shortened: as §1

WPMY1-ACTB-RAB5A = tested on: WPMY1-ACTB-RAB5A
Procedure, shortened: as §1

WPMY1-CANX-COX4 = tested on: WPMY1-CANX-COX4
Procedure, shortened: as §1

WPMY1-GM130-SQSTM1 = tested on: WPMY1-GM130-SQSTM1
Procedure, shortened: as §1

WPMY1-TP53BP1-CLTA = tested on: WPMY1-TP53BP1-CLTA
Procedure, shortened: as §1

WPMY1-TUBA1B-RELA = tested on: WPMY1-TUBA1B-RELA
Procedure, shortened: as §1

Measured: lowest phenotypically active concentration

COc1cc2c(Nc3ccc(Br)cc3F)ncnc2cc1OCC1CCN(C)CC1 [vandetanib]
9 µM: WPMY1-TP53BP1-CLTA
1 µM: HepG2-TUBA1B-RELA
3 µM: all other assays above

O=C1NCCN1CCN1CCC(c2cn(-c3ccc(F)cc3)c3ccc(Cl)cc23)CC1 [sertindole]
9 µM: HepG2-ACTB-RAB5A | HepG2-CANX-COX4 | WPMY1-ACTB-RAB5A | WPMY1-GM130-SQSTM1 | WPMY1-TP53BP1-CLTA
3 µM: all other assays above

CCOC(=O)CCNc1cc(N2CCc3ccccc3CC2)nc(-c2ccccn2)n1
9 µM: WPMY1-ACTB-RAB5A | WPMY1-CANX-COX4 | WPMY1-TUBA1B-RELA
3 µM: all other assays above

O=C(NCCCNc1nc(Nc2cccc(NC(=O)N3CCCC3)c2)ncc1I)c1cccs1
≤ 0.3 µM: HepG2-TUBA1B-RELA
1 µM: HepG2-CANX-COX4 | HepG2-TP53BP1-CLTA
3 µM: all other assays above

O=C(CCCc1ccc(-c2ccccc2F)cc1)Nc1ccc(O)cc1
9 µM: HepG2-TP53BP1-CLTA
3 µM: HepG2-ACTB-RAB5A | HepG2-CANX-COX4 | HepG2-GM130-SQSTM1 | HepG2-TUBA1B-RELA
1 µM: all other assays above

COc1ccc(S(=O)(=O)Nc2cccnc2Nc2ccc(O)cc2)cc1
≤ 0.3 µM: WPMY1-ACTB-RAB5A | WPMY1-CANX-COX4 | WPMY1-TP53BP1-CLTA | WPMY1-TUBA1B-RELA
1 µM: all other assays above

Nc1ccc(-c2cccc3c(=O)cc(N4CCOCC4)oc23)cc1
9 µM: HepG2-CANX-COX4 | HepG2-TP53BP1-CLTA | HepG2-TUBA1B-RELA | WPMY1-TP53BP1-CLTA | WPMY1-TUBA1B-RELA
3 µM: all other assays above

COc1cc([C@@H]2c3cc4c(cc3[C@@H](O[C@@H]3O[C@@H]5CO[C@@H](c6cccs6)O[C@H]5[C@H](O)[C@H]3O)[C@H]3COC(=O)[C@H]23)OCO4)cc(OC)c1O [teniposide]
≤ 0.3 µM: all assays above

CC[C@H](CO)Nc1nc(NCc2ccc(-c3ccccn3)cc2)c2ncn(C(C)C)c2n1
≤ 0.3 µM: all assays above

Cc1ccc(/C(=C/CN2CCCC2)c2cccc(/C=C/C(=O)O)n2)cc1 [acrivastine]
3 µM: HepG2-ACTB-RAB5A | HepG2-GM130-SQSTM1
9 µM: HepG2-CANX-COX4 | HepG2-TP53BP1-CLTA | WPMY1-TP53BP1-CLTA
1 µM: all other assays above

Nc1ncnc2c1c(-c1cnc3[nH]ccc3c1)nn2C1CCCC1
1 µM: HepG2-ACTB-RAB5A | WPMY1-ACTB-RAB5A | WPMY1-CANX-COX4 | WPMY1-GM130-SQSTM1 | WPMY1-TUBA1B-RELA
≤ 0.3 µM: all other assays above

COc1c(C)cnc(Cn2cc(C#CCC(C)(C)O)c3c(Cl)nc(N)nc32)c1C
≤ 0.3 µM: all assays above

COc1ccc(S(=O)(=O)N(CCO)c2ccccc2CN(C)C/C=C/c2ccc(Cl)cc2)cc1
3 µM: HepG2-CANX-COX4
9 µM: all other assays above

O=C(CCCCCCC(=O)Nc1ccccc1)NO
≤ 0.3 µM: HepG2-GM130-SQSTM1 | WPMY1-CANX-COX4
3 µM: HepG2-TP53BP1-CLTA
1 µM: all other assays above

O=C(Nc1cccc(Cl)c1)Nc1ncc(CCNc2ncnc3ccsc23)s1 [SNS 314 mesylate]
≤ 0.3 µM: all assays above

CCCCCCCCCCCCCCCC[n+]1ccn(Cc2ccccc2)c1C
3 µM: WPMY1-ACTB-RAB5A | WPMY1-GM130-SQSTM1 | WPMY1-TP53BP1-CLTA | WPMY1-TUBA1B-RELA
1 µM: all other assays above

COc1ccccc1S(=O)(=O)Nc1ccc2c(c1)CN(C)C(=O)N2
9 µM: WPMY1-TP53BP1-CLTA
1 µM: HepG2-ACTB-RAB5A
3 µM: all other assays above

CCC1(O)CC2CN(CCc3c([nH]c4ccccc34)C(C(=O)OC)(c3cc4c(cc3OC)N(C)C3C(O)(C(=O)OC)C(OC(C)=O)C5(CC)C=CCN6CCC43C65)C2)C1 (stereo not given) [Vinblastine sulfate]
1 µM: HepG2-TP53BP1-CLTA
≤ 0.3 µM: all other assays above

O=C(NC(NC(=S)Nc1ccc(F)c([N+](=O)[O-])c1)C(Cl)(Cl)Cl)C(c1ccccc1)c1ccccc1 (stereo not given)
9 µM: all assays above

NC1(C(=O)N[C@@H](CCO)c2ccc(Cl)cc2)CCN(c2ncnc3[nH]ccc23)CC1
3 µM: HepG2-ACTB-RAB5A | HepG2-CANX-COX4
1 µM: all other assays above

CCNC(=O)c1noc(-c2cc(C(C)C)c(O)cc2O)c1-c1ccc(CN2CCOCC2)cc1
≤ 0.3 µM: all assays above

O=C(Cc1ccc(-c2ccc(OCCN3CCOCC3)cc2)cn1)NCc1ccccc1
≤ 0.3 µM: all assays above

O=C(NCc1cccc(O)c1)Nc1nc(-c2ccncc2)cs1 [RKI 1447 dihydrochloride]
≤ 0.3 µM: all assays above

COc1cc(/C=C/c2ccc(OC)cc2OC)cc(OC)c1
3 µM: HepG2-ACTB-RAB5A | HepG2-CANX-COX4 | HepG2-GM130-SQSTM1 | HepG2-TP53BP1-CLTA | HepG2-TUBA1B-RELA
1 µM: all other assays above

Nc1nccc2c1ncn2[C@@H]1C=C(CO)[C@@H](O)[C@H]1O [3-Deazaneplanocin A hydrochloride]
3 µM: WPMY1-TP53BP1-CLTA
≤ 0.3 µM: HepG2-CANX-COX4
1 µM: all other assays above

CN(C)CCCNc1c2c(=O)n(C)c(=O)nc-2n(C)c2ccccc12
3 µM: WPMY1-TUBA1B-RELA
9 µM: all other assays above

CC(C)c1cc(-c2n[nH]c(=O)n2-c2ccc3c(ccn3C)c2)c(O)cc1O [ganetespib]
≤ 0.3 µM: all assays above

C[C@H]1[C@H]2CC[C@H]3[C@@H]4CC=C5C[C@@H](N(C)C)CC[C@]5(C)[C@H]4CC[C@]23CN1C [Conessine]
1 µM: HepG2-TP53BP1-CLTA | WPMY1-GM130-SQSTM1
9 µM: HepG2-ACTB-RAB5A | HepG2-CANX-COX4 | WPMY1-ACTB-RAB5A | WPMY1-TUBA1B-RELA
3 µM: all other assays above

NC(=O)Nc1sc(-c2ccc(F)cc2)cc1C(N)=O
3 µM: HepG2-CANX-COX4
9 µM: all other assays above
